This is a sample that favours compounds with a hit; in the whole collection about 3.3% have one here.
697 NFkB inh: inhibitors of PMA/ionomycin-induced NF-kB reporter, 697 cells, primary screen, B-cell NF-kB inhibitor project, cell-based, luminescence, uHTS; inhibition, % at 4 µM; 0.33% of 330,000 active; 697 B-cell NF-kB luciferase reporter, 16 h; in the data active = inhibition above about 35%
Gli-Sufu antag: Gli-Sufu pathway antagonists, primary screen, luciferase luminescence, Sufu-KO-LIGHT cells, uHTS; Sufu-KO-LIGHT fibroblasts, Gli luciferase reporter luminescence; inhibition, % at 5 µM; 0.74% of 340,000 active; AID 588413, 2011;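 active = inhibition above about 55%, limit read from the data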;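 note: 0% = DMSO-treated cells and 100% = wells with medium but no cells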
SMARCA2 act: SMARCA2 (BRM) function activators, primary screen, cell-based, luminescence, high throughput. AID 652017, 2013. MG213 cells, MMTV-luciferase reporter, dexamethasone, overnight. 1% of 370,000 active. activation, % at 9.1 µM; in the data active = activation above about 7.8%;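 note: 0% = vehicle wells and 100% = reference activator wells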
Jurkat NFkB inh: inhibitors of induced NF-kB luciferase reporter, primary screen, TCR NF-kB activation inhibitor project, cell-based, luminescence, uHTS. Jurkat, PMA/ionomycin-induced NF-kB luciferase reporter. inhibition, % at 4 µM. 0.53% of 330,000 active. AID 435003, 2010; in the data active = inhibition above about 50%
esBAF inh: Bmi1 luciferase reporter increase in mESCs, primary screen, esBAF inhibitor project, mouse ES cells, Bmi1 luciferase knock-in, single point. 24 h; 100% = twice the neutral-well signal. reporter increase, % at 12.5 µM. 2% of 350,000 active. AID 602393, 2012; in the data active = activation above about 40%; inconclusive = no clear call, values can overlap the other calls;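 note: 0% = median of the plate's neutral control wells and 100% = double that signal; a rise in the Bmi1 reporter signal indicates esBAF inhibition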
SMARCA2 act conf: SMARCA2 (BRM) function activators, confirmation, cell-based, luminescence, triplicate; shares compounds with SMARCA2 act; MG213 cells, MMTV-luciferase with dexamethasone, overnight; MG213 cells expressing E1A, Rb sequestered; DMSO wells 0%, reference activator 100%; activation, % at 9.1 µM; 30% of 3,500 active;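 active = activation above its plate's cutoff, the mean activation of tested wells plus 3 SD, cut at about 7.9% in these data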
VP16 Luc act: GAL4-VP16 luciferase reporter activation, counter-screen for SMARCA2 (BRM) activator project, cell-based, pG5luc, luminescence, high throughput; activation, % at 9.1 µM; shares compounds with SMARCA2 act; HEK293 GAL4-VP16 pG5luc reporter; scaled: DMSO wells 0%, SAHA wells 100%; 41% of 3,500 active;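 active = activation above the solvent-only control well mean plus 3 SD, averaged across control plates, cut at about 5.2% in these data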
The depositor's hits bear a star.

What do the screens show for `O=C(C1CCCCC1)N1C[C@@H]2[C@H](c3ccccc31)[C@@H](CO)N2C(=O)Cc1ccccn1`?
esBAF inh: 0.1

Results for Cc1cccc(/C=C\c2nc3ccccc3c(=O)[nH]2)c1 ?
697 NFkB inh: -172.4; Gli-Sufu antag: -82.0; SMARCA2 act: 4.7; Jurkat NFkB inh: -26.2

What do the screens show for `O=C(N[C@@H]1CC[C@H](CCNS(=O)(=O)c2ccc(F)cc2)O[C@@H]1CO)C1CCOCC1`?
esBAF inh: -1.7

What do the screens show for `CCOc1ccccc1Nc1cc2n(c(=O)n1)CCc1cc(OC)c(OC)cc1-2`?
697 NFkB inh: 17.8; Gli-Sufu antag: 14.8; SMARCA2 act: 12.1*; Jurkat NFkB inh: 11.3; esBAF inh: -8.5; SMARCA2 act conf: 8.8*; VP16 Luc act: 7.8*

Results for Cc1ccc2nc(-c3ccc(NC(=O)CSCC(=O)O)cc3)sc2c1 ?
697 NFkB inh: -103.1; Gli-Sufu antag: -98.2; SMARCA2 act: 15.6*; Jurkat NFkB inh: -135.7; esBAF inh: 26.2; SMARCA2 act conf: 6.4; VP16 Luc act: 19.7*

Results for C[C@@H]1CN([C@H](C)CO)C(=O)c2cccc(NC(=O)Nc3cccc4ccccc34)c2O[C@@H]1CN(C)S(=O)(=O)c1cn(C)cn1 ?
esBAF inh: -0.2

How did Cc1ccc2nc(-c3ccc(NC(=S)NC4CC(C)(C)NC(C)(C)C4)cc3)sc2c1 do in these assays?
697 NFkB inh: -134.0; Gli-Sufu antag: -98.4; SMARCA2 act: 12.6*; Jurkat NFkB inh: -62.5; esBAF inh: 36.7; SMARCA2 act conf: -7.6; VP16 Luc act: 15.6*

How did CCN1CCN(c2cc(C)c3cc(NC(=O)c4cc(OC)cc(OC)c4)ccc3n2)CC1 do in these assays?
697 NFkB inh: -16.4; Gli-Sufu antag: -10.0; SMARCA2 act: 9.9*; Jurkat NFkB inh: -7.8; esBAF inh: 12.4; SMARCA2 act conf: 13.5*; VP16 Luc act: 5.5*

How did O=C(Cc1ccccc1)N(c1ccc(F)cc1)C1C=CS(=O)(=O)C1 (configuration not stated) do in these assays?
697 NFkB inh: 18.0; SMARCA2 act: 9.9*; Jurkat NFkB inh: 17.7; esBAF inh: -2.9; SMARCA2 act conf: -2.3; VP16 Luc act: 0.5

How did COc1ccc(/C=N/N2CCOCC2)cc1COc1ccc(F)cc1 do in these assays?
697 NFkB inh: 11.9; Gli-Sufu antag: -15.0; SMARCA2 act: 0.3; Jurkat NFkB inh: 3.9; esBAF inh: 13.1

How did Oc1ccc(-c2csc(-c3cccnc3)n2)c(O)c1 do in these assays?
697 NFkB inh: -138.8; Gli-Sufu antag: -48.4; SMARCA2 act: 8.2*; Jurkat NFkB inh: -19.3; SMARCA2 act conf: 12.5*; VP16 Luc act: 11.6*

How did COc1ccc(OC)c2c1C(=O)c1ccccc1C2=O do in these assays?
697 NFkB inh: 8.5; Gli-Sufu antag: 12.3; SMARCA2 act: -3.2; Jurkat NFkB inh: 10.9

How did Cn1c(CNC(=O)C2CCCCC2)cc2ccccc21 do in these assays?
697 NFkB inh: 9.2; Gli-Sufu antag: 5.6; SMARCA2 act: 8.2*; Jurkat NFkB inh: -2.4; esBAF inh: 2.4; SMARCA2 act conf: -1.2; VP16 Luc act: -0.3

Results for CCCNC(=O)N[C@H]1CC[C@H](CCn2cc(C3CCCCC3)nn2)O[C@H]1CO ?
esBAF inh: -2.5

How did CCCc1cc(=O)oc2c(CN(CC)CC)c(O)c(Cl)cc12 do in these assays?
697 NFkB inh: 21.4; Gli-Sufu antag: -14.6; SMARCA2 act: 9.4*; Jurkat NFkB inh: 7.3; SMARCA2 act conf: -3.0; VP16 Luc act: 0.7

Screening data deposited in PubChem BioAssay by several laboratories.
